# Source: PubChem BioAssay
# The entries come from a sample that favours hits as a whole.
# TTR transcr act: TTR transcription activation, primary screen; SH-SY5Y TTR promoter Gaussia luciferase, luminescence; 100% = recombinant luciferase protein wells; activation, % at 16.7 µM; hit rate 1.3% among 92,000;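 active means activation above the mean of all tested compounds plus 3 SD, cut at about 9.5% in these data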;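 further: cells exposed to compounds for one day before reading; 0% = median of all test compound wells on the plate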
# HuH7 TTR inh: HuH7 TTR transcription inhibition, counter-screen; shares compounds with TTR transcr act; HuH7 TTR promoter-Gaussia luciferase reporter, luminescence; inhibition, % at 16.7 µM; hit rate 4% among 1,100;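 active means average inhibition above the solvent-only control wells' mean plus 3 SD, cut at about 15% in these data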;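 further: 0% = cells with DMSO only and 100% = cells with inhibitor control FD; inhibitors lower well luminescence so higher value means more inhibition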
# TTR up confirm: human TTR transcription activation, confirmation; shares compounds with TTR transcr act; SHSY5Y TTR promoter Gaussia luciferase, luminescence; 100% = purified Lucia enzyme wells, no cells; activation, % at 16.7 µM; 1,100 tested, under 10 active; AID 1117280;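 active means mean activation above a set limit taken from the earlier primary screen, cut at about 11% in these data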;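 further: 0% = DMSO-treated cells and 100% = recombinant Lucia luciferase without cells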
# Starred values were filed as active, the others as inactive.
SMILES,TTR transcr act,others
CC(=O)C1CCC2C3CCC4CC(O)CCC4(C)C3C(=O)CC12C (stereo not drawn),12*,HuH7 TTR inh=-7;TTR up confirm=-1
CN(Cc1c[nH]c2ccccc12)C1CCCCC1,2,
CC[C@@H]1c2ccccc2[C@@H]2CC[C@H]1N2c1ccccc1,0,
CNC1(c2ccccc2Cl)CCCCC1=O (stereo not drawn),16*,HuH7 TTR inh=-3;TTR up confirm=-1
Cc1nn(C)c(C)c1P(=S)(c1c(C)nn(C)c1C)N(C)C,9.9*,HuH7 TTR inh=-4;TTR up confirm=-1
O=C(c1cccs1)N1C2CCC1CC(O)(c1cccnc1)C2 (stereo not drawn),-1,
O=P(/C(=N/O)N1CCOCC1)(N1CCOCC1)N1CCOCC1,12*,HuH7 TTR inh=-10;TTR up confirm=-1
CN=C1CN=C(c2ccc[nH]2)c2cc(Cl)ccc2N1,-1,
Cn1c(O)c(/C=C2\N=c3ccccc3=C2CCNC(=S)NC2CC2)c(=O)n(C)c1=O,13*,HuH7 TTR inh=17*;TTR up confirm=0
O=S(=O)(c1ccc(Cl)cc1)N1Cc2cc(Br)ccc2-n2nncc2C1,0,
COc1ccccc1-n1c(O)c(/C=N/NC(=S)Nc2ccccc2)c(=O)[nH]c1=S,14*,HuH7 TTR inh=-12;TTR up confirm=0
COc1ccc(Cn2c(O)c(/C=N/NC(=O)c3ccccc3)c(=O)[nH]c2=O)cc1,0,
COc1ccc(OCC(=O)N2CCN(Cc3ccc(SC)cc3)CC2)cc1,1,
O=C(CNC(=O)c1ccccc1)Nc1ccc(Br)cc1C(=O)c1ccccc1,-1,
Cc1ccc(-n2c(O)c(/C=N/N3CCOCC3)c(=O)[nH]c2=S)cc1,10*,HuH7 TTR inh=10;TTR up confirm=0
CC(Cc1ccccc1)[n+]1cc(/N=C(\[O-])Nc2ccccc2)on1 (stereo not drawn),0,
CCN1CCN(c2nc([N+](=O)[O-])nn2C)CC1,14*,HuH7 TTR inh=-4;TTR up confirm=0
CN(C)CC1CSCCC1(O)c1ccccc1Cl (stereo not drawn),2,
O=P(Oc1ccccc1)(N1CCOCC1)N1CCOCC1,-1,
O=CC(Cl)P(=O)(N1CCOCC1)N1CCOCC1 (stereo not drawn),1,
O=c1[nH]c(=S)n(-c2ccc(Cl)cc2)c(O)c1C=Nc1ccc(N2CCOCC2)cc1,-2,
Cc1cccc(NC(=O)[C@@H](NC(=O)N2C[C@H]3C[C@@H](C2)c2cccc(=O)n2C3)C(C)C)c1,-1,
O=C(/C=C/C=C/c1ccccc1)CC1(O)C(=O)Nc2ccccc21 (stereo not drawn),0,
ClC1=CCC2CN(CCN3CCCCC3)CC2C1 (stereo not drawn),0,
Cc1ccc(CC(=O)N2CCN(Cc3ccccc3)CC2)cc1,-1,
SMILES,TTR transcr act,others
O=C(Cc1ccccc1)Oc1ccccc1N1C(=O)CCC1=O,8,
O=C1NC(=S)NC(=O)C1Cc1ccccc1,0,
Cn1c(O)c(/C=C2\C=Nc3ccccc32)c(=O)n(C)c1=O,0,
COP(=O)(NC(=O)C(Cl)(Cl)Cl)OC,2,
CS(=O)(=O)c1ccc(C2=C(CNC(=O)c3cccs3)[C@H]3CC[C@@H](C2)N3CCOc2ccccc2)cc1,0,
COc1cccc(C(=O)C2CCCN(Cc3cnn(C(C)C)c3)C2)c1 (stereo not drawn),11*,HuH7 TTR inh=-16;TTR up confirm=2
O=[N+]([O-])c1cccc(NP(=O)(Oc2ccccc2)Oc2ccccc2)c1,-2,
COc1cccc(C(=O)C2CCCN(Cc3ccc(F)cc3)C2)c1 (stereo not drawn),2,
Cc1cc(C)c(C)c(C(O)(C(=O)O)c2ccccc2)c1C (stereo not drawn),1,
CCC(=NCCc1ccccc1)c1c(O)[nH]c(=O)[nH]c1=O,0,
O=C(Cc1ccccc1)N1CCN(CCCc2ccccc2)CC1,0,
CN1CC(C(=O)c2ccc(F)cc2)C(c2c(F)cccc2Cl)C1 (stereo not drawn),0,
O=C(COc1ccccc1)NCCc1cnc[nH]1,-1,
Cc1ccccc1CN1Cc2cnnn2-c2ccccc2C1C#N (stereo not drawn),-6,
CC(=O)C1CCC2C3CCC4CC(O)CCC4(C)C3C(O)CC12C (stereo not drawn),-1,
CC(=O)C1CCC2C3CC(O)C4CC(O)CCC4(C)C3CCC12C (stereo not drawn),-2,
CCn1c(O)c(/C=N/NC(=O)c2ccccc2)c(=O)[nH]c1=S,8,
COC(=O)C1=Nc2ccccc2/C1=C\c1c(O)n(C)c(=O)n(C)c1=O,0,
CCCCn1c(=O)c(C(=O)NCc2ccccc2OC)c(O)c2ccccc21,5,
O=C(Cc1ccccc1)Oc1ccc(N2C(=O)CCC2=O)cc1,-1,
O=C(Cc1ccc(Br)cc1)N1CCN(Cc2ccccc2)CC1,11*,
N/C(=N\[N+](=O)[O-])NCCCC(NC(=O)CNC(=O)c1ccccc1)C(=O)O (stereo not drawn),-1,
CCC(=O)OC1(c2ccccc2)C(C)CN(C)CC1C (stereo not drawn),0,
CN1CCN(c2nc([N+](=O)[O-])nn2C)CC1,1,
Brc1ccc2c(c1)CN(CC1CCCCC1)Cc1cnnn1-2,27*,HuH7 TTR inh=-8;TTR up confirm=0
COc1cccc(C(=O)C2CCCN(Cc3cccc(C)n3)C2)c1 (stereo not drawn),3,
COC(=O)C1=C(c2ccc(OC)c(OC)c2)C[C@@H]2CC[C@H]1N2C(=O)NCc1ccco1,1,
CCn1cc(C(=O)c2ccccc2)c2ccccc21,-1,
CCn1c(O)c(/C=N/N2CCOCC2)c(=O)n(CC)c1=S,1,
CC1c2ccccc2-n2nncc2CN1CC1CCCCC1 (stereo not drawn),1,
